Data on 99 compounds can be found in PubChem BioAssay AID463173 (ICCB-Longwood Screening Facility, Harvard Medical School, 2010).

Screen size: about 52,000 compounds; about 1,700 (3.3%) were called active. Cut-off read from the data, not from the text of the source: active = survival mostly below about 52% (no sharp cut-off); inactive = mostly above about 56%. The sample as a whole holds a higher share of actives than the screen did.

The assay deals with Wild type. Description: S. aureus survival, RN4220 and DeltatarO strains – OD600, teichoic acid synthesis inhibitors, primary screen (AID 463173). The note with it: S. aureus RN4220 wild type/DeltatarO growth, OD600, 18 h, stronger effect = lower value, screened at 18.75 µg/mL (by protocol).
With `O=C(c1ccc2c(Cl)c3c(nc2c1)CCCC3)N1CCN(c2ccccc2F)CC1`, the survival was 0% (active).
Regarding `O=C(Cn1c(=O)nc(-c2ccccc2)c2ccccc21)NCCCc1ccccc1`, the survival was 60% (inactive).
For `COC(=O)c1ccc(Cl)cc1NC(=O)N(C)CCc1c(C)nn(C)c1C`, the survival was 111% (inactive).
For `Cc1cccc(N2CCN(C(=O)C3CCN(c4ncnc5c4nc4n5CCCCC4)CC3)CC2C)c1` (centres undefined), the survival was 1% (active).
Next, `Cc1ccc(-c2nc3cc(C(C)C)ccc3o2)cc1NC(=O)c1cccs1`: 72% (inactive); `Cc1ccccc1C(=O)Nc1cccc(-c2cn3cccnc3n2)c1`: 105% (inactive).
To `O=C1CN(C(=O)c2ccccc2C(F)(F)F)C(c2ccccc2)c2cc(F)ccc2N1` (centres undefined) belongs 66% (inactive).
`O=C(O)CC(C(=O)O)c1cn(Cc2ccccc2)c2ccccc12` (centres undefined): the survival is 105% (inactive).
`O=C(Cn1c2ncccc2c(=O)n1-c1ccccc1)NCc1ccccc1`: the survival was 80% (inactive).
Next, `COc1ccc(S(=O)(=O)N/N=C(/C2CCCCC2)C(F)(F)F)cc1`: 111% (inactive); `COc1cc(C(=O)n2nc(C)c(Sc3ccc(Cl)cc3)c2C)cc(OC)c1OC`: 47% (inactive).
To `CCOC(=O)c1cnc2ccc(OCC)cc2c1N1CCN(c2cccc(Cl)c2)CC1` belongs -9% (active).
In the case of `COC(=O)CSc1nc(-c2ccccc2)cc(C(F)(F)F)n1`, the survival was 111% (inactive).
Next, `Cc1ccccc1OC(=O)c1cc(-c2ccc3c(c2)OCCO3)on1`: -6% (active); `CC1(c2ccccc2)CC(C)(C)N(C(=O)c2ccccc2Cl)c2ccccc21` (centres undefined): -2% (active); `CCNS(=O)(=O)c1ccc(S(=O)(=O)N(Cc2ccccn2)C2CCCCC2)cc1`: 107% (inactive).
To `O=C(NC1CCCCC1)c1cc2c(Cl)nc3ccccc3c2s1` belongs 77% (inactive); to `CCc1ccccc1NC(=O)N1CCC(CN2CCc3ccccc3C2)CC1`, 60% (inactive).
To `COc1cc(OC)c(NC(=O)c2cc3c(s2)-c2ccc(Cl)cc2SC3)cc1Cl` belongs 96% (inactive); to `CC(=O)Nc1ccc(S(=O)(=O)N2CCC(c3ccncc3)CC2)cc1`, -6% (active).
For the compound `CC(=O)N1CCc2c(sc3c2c(=O)n(-c2ccccc2)c(=O)n3CC(=O)Nc2cccc(C)c2)C1`, the survival was 91% (inactive).
Turning to `COc1ccc(CCNC(c2ccc(F)cc2)c2nnc(-c3ccccc3Cl)o2)cc1OC` (centres undefined), the survival is 49% (inactive).
To `Cc1nc(SCC(N)=O)c2c3c(sc2n1)CCCC3` belongs 90% (inactive); to `Cc1ccc(NS(=O)(=O)c2ccc3nc(-c4ccccc4)[nH]c3c2)c(Cl)c1`, 60% (inactive); to `O=C1CCSC2(C(=O)N(Cc3ccc(F)cc3)c3ccccc32)N1c1cccc(F)c1` (centres undefined), 74% (inactive).
Next, `Cc1ccc(NC(=O)CCC(=O)N2Cc3ccccc3Oc3ncccc32)cc1Cl`: 82% (inactive).
Next, `CCC(=O)Nc1ccc2c(c1)C(=O)OC2`: 110% (inactive); `Cc1nc2cc(NC(=O)Nc3ccccc3Cl)ccc2n1C`: 109% (inactive); `COc1ccc2c(c1)c1c(c(=O)n(CCc3ccccc3)c(=O)n1Cc1ccc(F)cc1)n2C`: 1% (active).
With `CCCn1c2ccccc2c2cnn(CC(=O)NCCc3ccc(OCC)cc3)c(=O)c21`, the survival is -6% (active).
On to `Cc1ccccc1Nc1c(-c2ccco2)nc2c(C)cccn12`, for which the survival was 1% (active).
To `COc1ccccc1-c1ncnn1-c1sc2c(c1C#N)CCCCC2` belongs 1% (active); to `CCCCN(CCCNC(=O)CN1N=C(c2ccccc2)CCC1=O)c1ccccc1`, 72% (inactive); to `CCCCSc1nnc2c(n1)OC(c1ccc(C)s1)Nc1ccccc1-2` (centres undefined), 56% (inactive).
For the compound `Cc1ccc(NC(=O)CSc2nccn2C2CCCC2)cc1Cl`, the survival is 125% (inactive).
Next, `CC(C)Sc1ncc(Cl)c(C(=O)Nc2ccc(S(=O)(=O)N(C)c3ccccc3)cc2)n1`: 78% (inactive); `COc1ccc(-c2cc(C(F)(F)F)nc(NCCc3ccccc3)n2)cc1`: -2% (active); `CCOc1ccc(C(=O)NCCSc2c(C)[nH]c3ccccc23)cc1OCC`: 86% (inactive).
Next, `Cc1n[nH]c(C)c1N1C(=O)c2cccc3c(N4CCCCC4)ccc(c23)C1=O`: 116% (inactive); `COCCNC(=O)CCCN1C(=O)CCn2nc(-c3cccn3C)cc21`: 68% (inactive); `O=C1CC(c2ccccc2)Cc2[nH]c(=O)c(C(=O)Nc3cccc(F)c3)cc21` (centres undefined): 85% (inactive).
As for `CCOC(=O)c1sc2cccc(F)c2c1S(=O)(=O)Nc1ccccc1F`, the survival is 124% (inactive).
To `COc1ccc(CCNC(=O)c2nc(SCc3ccc(F)cc3)ncc2Cl)cc1OC` belongs 86% (inactive).
Next, `CC(C)CCNC(=O)Cn1cc(S(=O)(=O)Cc2ccc(F)cc2)c2ccccc21`: 91% (inactive); `CCc1ccc2nc(N(Cc3cccnc3)C(=O)c3cccs3)sc2c1`: 127% (inactive).
Next, `CCOc1cc(C(=O)NCCc2csc3nc(-c4ccccc4F)nn23)cc(OCC)c1OCC`: 87% (inactive); `Cc1ccc(Cl)cc1N1CCN(C(=O)c2sc3nc4n(c(=O)c3c2C)CCC4)CC1`: 75% (inactive); `CCOC(=O)c1cccc(Nc2c3c(nc4ccccc24)CCC3)c1`: 73% (inactive).
On to `CCCCN1CC(c2nc3ccccc3n2CCCCOc2c(C)cccc2C)CC1=O` (centres undefined), for which the survival is 61% (inactive).
Next, `COc1ccc(C2(CNC(=O)C(=O)Nc3ccc(C)c(Cl)c3)CCCC2)cc1OC`: 83% (inactive); `CC(C)(C)c1ccc(C(=O)Nc2cc(-c3nc4ccccc4o3)ccc2Cl)cc1`: 2% (active).
To `O=C1c2[nH]nc(-c3ccc(Br)cc3)c2C(c2cccc(O)c2)N1c1ccc(Cl)cc1` (centres undefined) belongs 1% (active); to `CC(C)CCOc1ccc(Cn2c(=O)oc3ccccc32)cc1`, 121% (inactive); to `CCOc1ccccc1NC(=O)N(Cc1ccc(C)o1)C1CCN(C(C)=O)CC1`, 75% (inactive).
`CCn1c(O)c(C=Nc2cccc(O)c2)sc1=S`: the survival was 115% (inactive).
Next, `Cc1ccc(-n2cnc3ccccc3c2=O)cc1C`: 89% (inactive); `CCc1ccc2occ(CC(=O)N(Cc3ccccc3)C3CCS(=O)(=O)C3)c2c1` (centres undefined): 77% (inactive); `COC(=O)c1cc2sccc2n1Cc1ccc(F)cc1`: 135% (inactive).
Next, `N#Cc1ccc(CSc2nnc(-c3ccc(Br)cc3)o2)cc1`: 74% (inactive).
To `Cc1nn(-c2nc(-c3ccccc3)cc(C(F)(F)F)n2)c(C)c1Cl` belongs -3% (active); to `Cc1ccc(CCNC(=O)c2ccc(CSCc3ccccc3Cl)o2)cc1`, 72% (inactive); to `CCCNC(=O)CN1CCN(c2ccc(NC(=O)c3ccc(OC)cc3)cc2C(=O)O)CC1`, 87% (inactive).
Regarding `FC(F)(F)c1ccc(-c2noc(-c3ccccc3Br)n2)cc1`, the survival is 89% (inactive).
`Cc1ccc(Nc2c(-c3ccc(N4CCOCC4)cc3)nc3c(C)cccn23)cc1`: the survival is 83% (inactive).
Next, `Cc1cn(C)c(CC(=O)Nc2ccc(F)cc2Cl)c1C(=O)O`: 76% (inactive); `COc1ccc(Nc2ncnc3sc4c(c23)CCCC4)cc1`: 73% (inactive); `C=Cc1ccc(Cn2c(=O)n(-c3cccc(Cl)c3)c(=O)c3c4c(sc32)CN(C(C)=O)CC4)cc1`: 81% (inactive).
Next, `CCN1CCN(C(C)C(=O)NC(c2ccccc2)c2ccccc2)CC1` (centres undefined): 113% (inactive).
Next, `COc1ccccc1-c1nn(CCC(=O)Nc2ccccc2)c2nc(C)cc(C)c12`: 86% (inactive); `CCOC(=O)Cn1c(=O)n(-c2ccccc2OC)c2nc(-c3cccc(F)c3)nc(C(N)=O)c21`: 57% (inactive); `COC(=O)c1ccc(Cn2nnc3sc4c(c3c2=O)CCC(C)C4)cc1` (centres undefined): 75% (inactive).
On to `Cc1ccc(Sc2c(C)nn(C(=O)COc3ccccc3)c2C)cc1`, for which the survival is 9% (active).
Take `CCOc1ccc(C(=O)Nc2cccc(C(=O)OCc3cc(=O)n4nc(C5CC5)sc4n3)c2)cc1`: the survival is 51% (inactive).
Next, `Cc1ccccc1Nc1c(-c2ccsc2)nc2c(C)cccn12`: 0% (active).
As for `COc1cccc(CNC(=O)C(=O)Nc2c3c(nn2-c2ccccc2)CSC3)c1`, the survival is 66% (inactive).
As for `CCCCOc1cccc(C(=O)Nc2sc3c(c2C(=O)OCC)CCCC3)c1`, the survival was 72% (inactive).
Next, `CCn1cc(C(=O)NCC(C)C)c(=O)c2cc(F)c(N3CCN(C(=O)c4ccco4)CC3)cc21`: 107% (inactive).
Next, `Cc1ccc(Cl)cc1N1CCN(c2nc3ccc(C(=O)c4ccccc4)cc3n3cnnc23)CC1`: -6% (active); `CNS(=O)(=O)c1cn(CC(=O)N2CCN(c3cc(C)ccc3C)CC2)cc1S(=O)(=O)NC`: 83% (inactive).
Turning to `O=C(Nc1ccccc1Cl)c1ccc(F)c(S(=O)(=O)NCc2ccc(Cl)c(Cl)c2)c1`, the survival is 69% (inactive).
Next, `O=C(Nc1ccc(Cl)c(-c2nc3ccccc3o2)c1)c1cccc2c(Cl)cccc12`: 67% (inactive).
As for `CCc1ccc(C(=O)NC2=NC(c3ccccc3F)CC(=O)N2)cc1` (centres undefined), the survival was 166% (inactive).
Next, `O=c1nc2c(-c3ccc(F)cc3Cl)n[nH]n2c2ccccc12`: 72% (inactive).
On to `Cc1ccc2nc(NC(=O)CSc3nccn3Cc3ccccc3)sc2c1`, for which the survival was 10% (active).
Consider `COC(=O)c1ccc(NC(=O)c2cc(S(=O)(=O)N3CCOCC3)cn2C)cc1`, for which the survival is 84% (inactive).
Next, `COc1ccc(CCN(Cc2nc3ccccc3c(=O)[nH]2)C(=O)c2ccco2)cc1`: 81% (inactive); `CCOc1ccccc1NC(=O)C(NS(=O)(=O)c1ccc2c(c1)CCC(=O)N2)c1ccccc1` (centres undefined): 76% (inactive).
As for `CC1CCN(C(=O)Cn2c(SCC(=O)Nc3ccc(F)cc3)nc3ccccc32)CC1`, the survival is 70% (inactive).
Next, `CCOC(=O)c1c(SCC(=O)Nc2nc3ccccc3s2)nc(=O)[nH]c1C`: 1% (active).
For `O=C(CSC1=Nc2ccccc2C2=NC(Cc3ccccc3)C(=O)N12)Nc1cccc(Cl)c1` (centres undefined), the survival is 76% (inactive).
For `Cc1ccc(NC(=O)CCC(=O)N2Cc3ccccc3Oc3ncccc32)cc1F`, the survival is 82% (inactive).
For `CCCCCn1c(CCCNC(=O)c2ccccc2OC)nc2ccccc21`, the survival is 68% (inactive).
Next, `CC1CCCCN1CCCNC(=O)c1cc(Sc2ccc(Cl)cc2)nc2ccccc12` (centres undefined): 78% (inactive); `O=C(/C=C(/O)c1cccnc1)C(F)(F)F`: 86% (inactive); `CC(C)CCNC(=O)c1ccc2c(c1)N(C)C(=O)c1ccccc1S2`: -6% (active).
To `O=C(CCSCc1cccc(Cl)c1)NCCc1ccc(Cl)cc1` belongs 67% (inactive).
Next, `COc1ccccc1Cn1cc(C(=O)c2ccccc2)c(=O)c2cc(OC)c(OC)cc21`: 10% (active); `CCc1cccc(NC(=O)c2nc(-c3ccncc3)no2)c1`: 101% (inactive); `CCOc1ccc(OCC)c(NC(=O)c2cnc(SC)nc2-c2ccccc2)c1`: 0% (active).
